Measurements from PubChem BioAssay (Tox21).
Values joined by “and” are separate entries in the source; they are usually repeats but may differ in a detail not shown here. Equal values may be shown once. Records with an inconclusive call do not appear. A call without a number means that no potency is given here. The source holds several records for some structures; these can differ, active in one and inactive in another. Active and inactive are the calls of the source. Unless noted, the call rests on the fitted dose curve.

What was measured:
[1] = qHTS assay to identify small molecule agonists of the vitamin D receptor (VDR) signaling pathway - cell viability counter screen (AID 743224; active means well fitted curve in the direction sought with a large enough effect in the repeat runs; an effect the other way counts as inactive or inconclusive; further: nearly all actives have a fitted effect of over 50% in size; further: potency means the concentration at half of the fitted maximal effect)
Method in brief: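 VDR-bla cells, 4 h after plating, exposed to compounds for 16 h at 37C; viability then read in the same wells as CellTiter-Glo luminescence after 30 min at room temperature, following the bla FRET read.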

[2] = qHTS assay to identify small molecule antagonists of the vitamin D receptor (VDR) signaling pathway - cell viability counter screen (AID 743225; active means well fitted curve in the direction sought with a large enough effect in the repeat runs; an effect the other way counts as inactive or inconclusive; further: nearly all actives have a fitted effect of over 50% in size; further: potency means the concentration at half of the fitted maximal effect)
Method in brief: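 Cells (VDR-UAS-bla HEK 293T) are plated, rested 4 h at 37C, dosed with compound and 3 nM final 1-alpha,25-dihydroxy vitamin D3, and incubated 16 h. Viability is taken from CellTiter-Glo luminescence in the reporter wells.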

[3] = qHTS assay to identify small molecule agonists of the NFkB signaling pathway - cell viability counter screen (AID 1159515); further: nearly all actives have a fitted effect of over 55% in size; further: potency means the concentration at half of the fitted maximal effect
Method in brief: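 NFkB-bla ME-180 cells, 2,000/well, plated overnight at 37 C; compound added for 5 hr at 37 C. Viability read in the same wells as the bla reporter, by CellTiter-Glo luminescence after 30 min at room temperature.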

[4] = qHTS assay to identify small molecule agonists of the endoplasmic reticulum stress response signaling pathway - cell viability counter screen (AID 1159517); further: nearly all actives have a fitted effect of over 50% in size; further: potency means the concentration at half of the fitted maximal effect
Method in brief: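 ESRE-bla HeLa cells, 1,500 per well, seeded overnight then treated with compounds for 5 hr at 37 C. After the beta-lactamase read, viability in the same wells is measured by CellTiter-Glo luminescence after 30 min at room temperature.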

[5] = qHTS assay to identify small molecule antagonists of the retinoid-related orphan receptor gamma (ROR-gamma) signaling pathway - cell viability counter screen (AID 1159520; active means well fitted curve in the direction sought with a large enough effect in the repeat runs; an effect the other way counts as inactive or inconclusive; further: nearly all actives have a fitted effect of over 50% in size; further: potency means the concentration at half of the fitted maximal effect)
Method in brief: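 Tet-on ROR gamma CHO cells were given compounds for 2 hr, then doxycycline hyclate at 1 uM final, and incubated 16 hr at 37 C. Viability was measured as ATP content by CellTiter-Glo luminescence.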

[6] = qHTS assay to identify small molecule agonists of the AP-1 signaling pathway - cell viability counter screen (AID 1159525); further: nearly all actives have a fitted effect of over 55% in size; further: potency means the concentration at half of the fitted maximal effect
Method in brief: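 AP-1-bla ME-180 cells in Opti-MEM with 0.5% dialyzed FBS, compound exposure 5 h at 37 C in 15-point titration. Viability read in the same wells as ATP content by CellTiter-Glo luminescence, normalised to tetra-n-octylammonium bromide and DMSO controls.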

[7] = qHTS assay to identify small molecule agonists of the AP-1 signaling pathway (AID 1159526); further: potency means the concentration at half of the fitted maximal effect
[8] = target: Nuclear receptor ROR-gamma (Homo sapiens) (UniProt P51449); assay: qHTS assay to identify small molecule antagonists of the retinoid-related orphan receptor gamma (ROR-gamma) signaling pathway (AID 1159521; active means well fitted curve in the direction sought with a large enough effect in the repeat runs; an effect the other way counts as inactive or inconclusive; further: nearly all actives have a fitted effect of over 50% in size; further: potency means the concentration at half of the fitted maximal effect)
Method in brief: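 RORγ antagonism is scored from reduced reporter luminescence in Tet-on CHO cells. Induction used 1 uM final doxycycline hyclate for 16 h at 37 C, following a 2 h compound exposure.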

[9] = target: Retinoic acid receptor RXR-alpha (Homo sapiens) (UniProt P19793); assay: qHTS assay to identify small molecule agonists of the RXR signaling pathway (AID 1159527); further: nearly all actives have a fitted effect of over 35% in size
Retinoic acid receptor RXR-alpha (Homo sapiens), sequence (P19793 whole entry, looked up): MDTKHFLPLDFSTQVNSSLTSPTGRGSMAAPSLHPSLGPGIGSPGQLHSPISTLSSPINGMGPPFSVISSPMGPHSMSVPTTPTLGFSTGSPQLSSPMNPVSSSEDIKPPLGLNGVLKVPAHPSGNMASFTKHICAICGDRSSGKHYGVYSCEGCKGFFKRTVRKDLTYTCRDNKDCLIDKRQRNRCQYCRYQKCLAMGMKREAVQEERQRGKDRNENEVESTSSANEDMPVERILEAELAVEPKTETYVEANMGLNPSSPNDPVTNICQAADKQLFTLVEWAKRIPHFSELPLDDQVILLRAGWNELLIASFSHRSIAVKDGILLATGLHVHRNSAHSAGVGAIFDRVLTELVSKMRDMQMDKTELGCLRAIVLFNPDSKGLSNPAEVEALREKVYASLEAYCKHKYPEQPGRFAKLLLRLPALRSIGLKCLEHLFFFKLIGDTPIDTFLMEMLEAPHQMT
Method in brief: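 qHTS of the Tox21 10K library in GeneBLAzer RXR-alpha HEK 293T cells carrying a beta-lactamase reporter […]; 16 hr treatment, 9-cis retinoic acid as agonist control, FRET read-out.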

Row | Compound | Potency [1] | Potency [2] | Potency [3] | Potency [4] | Potency [5] | Potency [6] | Potency [7] | Potency [8] | Potency [9]
1 | CN(C)c1ccc(C(=C2C=CC(=[N+](C)C)C=C2)c2ccccc2)cc1 | 219 nM (active) and 2.11 µM (active) | 490 nM (active) and 3.38 µM (active) | 3.09 µM (active) and 10.7 µM (active) | 27.5 µM (active) | 5.45 µM (active) and 4.22 µM (active) and 10.6 µM (active) | 13.8 µM (active) and 23.9 µM (active) and 10.7 µM (active) | 0.848 µM (active) | – | –
2 | O=C1OC2(c3ccc(O)cc3Oc3cc(O)ccc32)c2ccccc21 | inactive | inactive | inactive | inactive | inactive | inactive | – | inactive | –
3 | Nc1nc(=S)c2[nH]cnc2[nH]1 | 1.74 µM (active) and 3.35 µM (active) | – | inactive | inactive | – | inactive | inactive | 26.6 µM (active) and inactive | –
4 | CCCCCCC(O)CCCCCCCCCCC(=O)O (stereo not drawn) | 19.6 µM (active) and 11 µM (active) | – | inactive | inactive | inactive | inactive | – | – | inactive
5 | CC(C)(C)c1ccc(O)c(C(C)(C)C)c1 | 34.5 µM (active) and 30.9 µM (active) | 24.4 µM (active) and 43.6 µM (active) | 48.8 µM (active) and 49 µM (active) | 54.7 µM (active) and 49 µM (active) | 54.3 µM (active) | 34.5 µM (active) | – | 43.1 µM (active) and inactive | –
6 | Nc1nc2ccccc2[nH]1 | inactive | inactive | inactive | inactive | inactive | inactive | – | – | inactive
7 | Clc1ccc2c(c1)C(N1CCNCC1)=Nc1ccccc1O2 | – | 49 µM (active) and inactive | inactive | inactive | inactive | inactive | – | inactive | inactive
8 | CCCCCCCCCCCCCC[P+](CCCC)(CCCC)CCCC | 6.88 µM (active) and 7.76 µM (active) | 6.88 µM (active) and 7.76 µM (active) | 34.5 µM (active) and 21.9 µM (active) | 13.7 µM (active) and 15.5 µM (active) | 13.6 µM (active) and 10.9 µM (active) | 17.3 µM (active) and 21.9 µM (active) | – | 3.05 µM (active) and 4.86 µM (active) | –
9 | CC[C@]1(O)C[C@@H]2CN(CCc3c([nH]c4ccccc34)[C@@](C(=O)OC)(c3cc4c(cc3OC)N(C)[C@H]3[C@@](O)(C(=O)OC)[C@H](OC(C)=O)[C@]5(CC)C=CCN6CC[C@]43[C@@H]65)C2)C1 | inactive | inactive | inactive | inactive | – | inactive | 0.268 µM (active) | 596 nM (active) and 8.41 µM (active) | –
10 | CCN(CC)c1ccc2c(C)cc(=O)oc2c1 | inactive | inactive | inactive | inactive | inactive | inactive | – | inactive | –
11 | CC(COc1ccccc1)N(CCCl)Cc1ccccc1 (stereo not drawn) | inactive | inactive | inactive | inactive | 49.1 µM (active) and 54.5 µM (active) and 29.8 µM (active) | inactive | – | 49.1 µM (active) and inactive | inactive
12 | Cc1c(O)cccc1C(=O)N[C@@H](CSc1ccccc1)[C@H](O)CN1C[C@H]2CCCC[C@H]2C[C@H]1C(=O)NC(C)(C)C | 15.1 µM (active) and 26.6 µM (active) | 23.9 µM (active) and 21.3 µM (active) | inactive | inactive | – | inactive | inactive | 23.7 µM (active) and 9.44 µM (active) | –
